Source: PubChem BioAssay (Tox21)
Inconclusive results are not listed. A structure can be active in one record and inactive in another. Active and inactive are the calls of the source. Unless noted, calls follow the shape of the dose curve; as a rule, active = well fitted curve in the direction sought with a large enough effect in the repeat runs; inconclusive = weak or mixed curves; inactive = no such curve, though single readings can be large; an effect the other way counts as inactive or inconclusive.

Key:
[1] = A CellTox Green Cytotoxicity Assay to monitor cytotoxicity in HEK293 cells - 32 hour (AID 1224881); also: nearly all actives have a fitted effect of over 40% in size
Outline: (§1)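 Cells (HEK293, 600/well) and dye reagent are dispensed together. After 5 h at 37 C, 23 nL compound is pinned in. Plates stay at 37 C for 40 h with fluorescence read at 0h, 8h, 16h, 24h, 32h and 40h.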

[2] = A CellTox Green Cytotoxicity Assay to monitor cytotoxicity in HepG2 cells - 0 hour (AID 1224882); also: nearly all actives have a fitted effect of over 35% in size
Outline: (§2)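 Cells and non-lytic dye reagent are dispensed together (600 HepG2 cells/well) and incubated 5 h before DMSO compound transfer. Kinetic fluorescence is then recorded in the same wells during 40 h at 37 C.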

[3] = A CellTox Green Cytotoxicity Assay to monitor cytotoxicity in HepG2 cells - 32 hour (AID 1224883); also: nearly all actives have a fitted effect of over 50% in size; also: potency is read from the fitted curve at half-maximal effect
Outline: as §2

[4] = A CellTox Green Cytotoxicity Assay to monitor cytotoxicity in HEK293 cells - 8 hour (AID 1224884); also: nearly all actives have a fitted effect of over 35% in size
Outline: as §1

[5] = qHTS RealTime-Glo MT Cell Viability Assay in HepG2 cells - 16 hour (AID 1224885); also: nearly all actives have a fitted effect of over 50% in size
Outline: (§3)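 Tox21 10K library screened in qHTS format on HepG2 cells carrying RealTime-Glo reagents. Compounds were added after a 5 h preincubation, and the luminescent signal from continuous culture was measured repeatedly during 40 h treatment.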

[6] = qHTS RealTime-Glo MT Cell Viability Assay in HEK293 cells - 24 hour (AID 1224886); also: top concentration of the series differs between compounds; nearly all actives have a fitted effect of over 50% in size
Outline: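 Luminescence generated by NanoLuc from substrate produced by living HEK293 cells served as the viability signal. Each value reflects the reading at its stated time point during continuous 40 h compound exposure at 37 C.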

[7] = qHTS RealTime-Glo MT Cell Viability Assay in HEK293 cells - 8 hour (AID 1224887); also: top concentration of the series differs between compounds; nearly all actives have a fitted effect of over 50% in size
Outline: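 Real-time viability in HEK293: signal arises when living cells convert a prosubstrate for NanoLuc in the medium, so luminescence tracks viable cell number. Compound (23 nL, DMSO) added 5 h post-seeding; kinetic reads at 0–40 h, 37 C.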

[8] = A CellTox Green Cytotoxicity Assay to monitor cytotoxicity in HEK293 cells - 16 hour (AID 1224888); also: nearly all actives have a fitted effect of over 35% in size
Outline: as §1

[9] = qHTS RealTime-Glo MT Cell Viability Assay in HepG2 cells - 0 hour (AID 1224889); also: nearly all actives have a fitted effect of over 50% in size
Outline: as §3

[10] = A CellTox Green Cytotoxicity Assay to monitor cytotoxicity in HepG2 cells - 8 hour (AID 1224890); also: nearly all actives have a fitted effect of over 45% in size
Outline: as §2

[11] = qHTS assay to identify small molecule antagonists of the estrogen receptor alpha (ER-alpha) signaling pathway using the BG1 cell line in the presence of 0.1 nM 17-beta-estradiol - cell viability counter screen (AID 1259241); also: nearly all actives have a fitted effect of over 40% in size; also: potency is read from the fitted curve at half-maximal effect
Outline: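 Live-cell protease activity (CellTiter-Fluor fluorescence, 30 min) was read in the same wells after VM7Luc4E2 cells had been exposed to compounds with 0.1 nM 17beta-estradiol for 22 hr at 37C.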

[12] = qHTS assay to identify small molecule antagonists of the androgen receptor (AR) signaling pathway using the MDA cell line in the presence of 0.5 nM R1881 - cell viability counter screen (AID 1259242); also: nearly all actives have a fitted effect of over 45% in size; also: potency is read from the fitted curve at half-maximal effect
Outline: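 Steps: plate MDA-kb2 cells, rest 5 hr at 37C without CO2; pin in compounds in DMSO; add R1881 to 0.5 nM final; incubate 16 hr; add CellTiter-Fluor, 30 min; read fluorescence.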

[13] = biological target: Androgen receptor (Homo sapiens) (UniProt P10275); test: qHTS assay to identify small molecule antagonists of the androgen receptor (AR) signaling pathway using the MDA cell line in the presence of 0.5 nM R1881 (AID 1259243); also: nearly all actives have a fitted effect of over 50% in size; also: potency is read from the fitted curve at half-maximal effect
Chain of Androgen receptor (Homo sapiens) (P10275 whole entry, looked up): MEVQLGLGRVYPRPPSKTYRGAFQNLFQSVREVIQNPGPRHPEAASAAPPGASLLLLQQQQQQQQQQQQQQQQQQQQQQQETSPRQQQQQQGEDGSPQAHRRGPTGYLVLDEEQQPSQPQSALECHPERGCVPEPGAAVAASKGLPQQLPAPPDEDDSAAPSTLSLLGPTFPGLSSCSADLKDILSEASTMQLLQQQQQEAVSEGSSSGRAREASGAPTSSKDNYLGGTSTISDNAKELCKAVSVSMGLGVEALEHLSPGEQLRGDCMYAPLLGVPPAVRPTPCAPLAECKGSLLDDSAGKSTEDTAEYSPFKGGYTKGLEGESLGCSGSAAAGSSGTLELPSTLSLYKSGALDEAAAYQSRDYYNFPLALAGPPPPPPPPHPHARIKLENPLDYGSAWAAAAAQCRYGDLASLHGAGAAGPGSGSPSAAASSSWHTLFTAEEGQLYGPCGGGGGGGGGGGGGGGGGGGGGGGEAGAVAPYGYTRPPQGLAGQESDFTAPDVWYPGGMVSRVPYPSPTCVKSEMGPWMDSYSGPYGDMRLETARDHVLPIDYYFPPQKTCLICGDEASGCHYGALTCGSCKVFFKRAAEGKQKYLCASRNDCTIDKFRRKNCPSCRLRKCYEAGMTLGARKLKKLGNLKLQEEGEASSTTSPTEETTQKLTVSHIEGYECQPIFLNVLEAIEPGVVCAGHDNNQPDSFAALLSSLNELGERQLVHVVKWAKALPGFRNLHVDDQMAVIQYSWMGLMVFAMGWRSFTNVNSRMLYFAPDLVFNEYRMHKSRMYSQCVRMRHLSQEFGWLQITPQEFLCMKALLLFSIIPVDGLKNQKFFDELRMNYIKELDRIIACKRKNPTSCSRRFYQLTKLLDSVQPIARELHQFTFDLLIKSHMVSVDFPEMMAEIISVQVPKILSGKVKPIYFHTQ
Outline: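 Stably transfected MDA-kb2 cells express luciferase from an MMTV promoter bearing both AR and GR response elements. Compounds plus 0.5 nM R1881 (final) were incubated 16 hr at 37C without CO2, then luminescence measured.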

[14] = biological target: Estrogen receptor (Homo sapiens) (UniProt P03372); test: qHTS assay to identify small molecule antagonists of the estrogen receptor alpha (ER-alpha) signaling pathway using the BG1 cell line in the presence of 0.1 nM 17-beta-estradiol (AID 1259244); also: nearly all actives have a fitted effect of over 50% in size
Chain of Estrogen receptor (Homo sapiens) (P03372 whole entry, looked up): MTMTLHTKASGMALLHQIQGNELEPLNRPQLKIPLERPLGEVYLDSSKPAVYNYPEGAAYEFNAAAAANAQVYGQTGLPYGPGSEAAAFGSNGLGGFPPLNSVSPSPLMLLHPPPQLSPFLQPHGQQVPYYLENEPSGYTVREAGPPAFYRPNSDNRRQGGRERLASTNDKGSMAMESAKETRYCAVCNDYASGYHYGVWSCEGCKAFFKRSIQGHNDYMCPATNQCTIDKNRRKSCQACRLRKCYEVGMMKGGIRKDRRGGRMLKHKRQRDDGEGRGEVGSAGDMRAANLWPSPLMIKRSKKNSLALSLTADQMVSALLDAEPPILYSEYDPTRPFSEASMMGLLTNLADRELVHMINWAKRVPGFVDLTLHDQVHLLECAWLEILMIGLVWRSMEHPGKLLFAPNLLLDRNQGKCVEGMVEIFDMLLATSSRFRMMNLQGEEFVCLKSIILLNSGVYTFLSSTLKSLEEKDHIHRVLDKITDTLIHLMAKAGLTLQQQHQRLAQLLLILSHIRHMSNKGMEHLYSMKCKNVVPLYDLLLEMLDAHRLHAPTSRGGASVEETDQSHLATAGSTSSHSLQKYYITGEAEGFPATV
Outline: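 Antagonist mode: compounds in DMSO are pinned onto VM7Luc4E2 reporter cells, 0.1 nM final 17beta-estradiol is added, and after 22 h at 37C luciferase luminescence is measured with ONE-Glo.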

[15] = qHTS assay to identify small molecule HDAC inhibitors (AID 1259364);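 also: wild-type HCT-116 cells with endogenous class I/II HDAC activity; top concentration of the series differs between compounds; nearly all actives have a fitted effect of over 45% in size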
Outline: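 Cells (HCT-116, wild type) are seeded at 1,500 per well, incubated overnight, treated with compound in DMSO for 2 hr, then developed with HDAC-Glo I/II reagent for 30 min at room temperature.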

[16] = qHTS assay to identify small molecule HDAC inhibitors - cell viability counter screen (AID 1259365); also: nearly all actives have a fitted effect of over 50% in size; also: potency is read from the fitted curve at half-maximal effect
Outline: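 HCT-116 (wild type), 1,500 cells/well, overnight 37C/5% CO2; compound in DMSO 2hr; CellTiter-Glo 30min RT; luminescence read.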

[17] = qHTS assay to identify small molecule antagonists of the sonic hedgehog signaling (Shh) pathway - cell viability counter screen (AID 1259367); also: nearly all actives have a fitted effect of over 55% in size; also: potency is read from the fitted curve at half-maximal effect
Outline: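 Tox21 library chemicals were tested on a Gli1-Luc NIH/3T3 clone (2,000 cells/well) stimulated by conditioned medium; viability was quantified as fluorescence from CellTiter-Fluor reagent added at 23 hr.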

[18] = qHTS assay to identify small molecule agonists of the sonic hedgehog signaling (Shh) pathway (AID 1259368; calls by dose curve;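 also: NIH/3T3-derived 3T3Gli1-Luc cells carrying a stable Gli1-driven firefly luciferase reporter; series mostly up to about 92 µM; nearly all actives have a fitted effect of over 15% in size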)
Outline: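 Cells of a mouse NIH/3T3 clone stably expressing luciferase under the Gli1 transcriptional response element are exposed to test chemicals for 24 hr at 37 C. Pathway activation is detected as a rise in luminescence.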

[19] = qHTS assay to identify small molecule agonists of the sonic hedgehog signaling (Shh) pathway - cell viability counter screen (AID 1259366); also: nearly all actives have a fitted effect of over 50% in size; also: potency is read from the fitted curve at half-maximal effect
Outline: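 CellTiter-Fluor fluorescence read-out, 1 hr at 37C, added after 23hr compound exposure. Cells: 3T3 Gli1-Luc, an NIH/3T3 clone with stably integrated Gli1-Luc reporter, plated 4hr before compound.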

[20] = qHTS assay to identify small molecule phospholipidosis (PLD) inducers (AID 1259344; active = well fitted curve in the direction sought with a large enough effect; an effect the other way counts as inactive or inconclusive)
Outline: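 Image-based: LipidTOX Red pit count/intensity per well and per cell; HepG2, 24 h compound at 37 C, PFA fixation, Hoechst counterstain.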

Measured: Potency

CC(CO)Oc1ccccc1 (configuration not stated)
not listed: [19] | [20]
inactive: all other assays above

Cc1c(N)cccc1C(F)(F)F
not listed: [14] | [20]
inactive: all other assays above

CCCCCCCCCCOC(=O)c1ccccc1C(=O)OCCCCCCCC
not listed: [17] | [20]
inactive: all other assays above

O=C(O)c1cc(-c2ccc(F)cc2F)ccc1O
not listed: [13] | [17]
inactive: all other assays above

CC(=O)CC(=O)Nc1ccc(S(=O)(=O)O)cc1
not listed: [13] | [20]
inactive: all other assays above

Nc1nc2c(ncn2COCCO)c(=O)[nH]1
not listed: [13]
inactive: all other assays above

CCN(CC)c1ccc2c(-c3ccc(S(=O)(=O)O)cc3S(=O)(=O)[O-])c3ccc(=[N+](CC)CC)cc-3oc2c1
active: [11] 12.6 µM | [12] 25.1 µM | [13] 22.4 µM | [16] 12.6 µM | [19] 9.99 µM | [17] 11.2 µM
not listed: [14] | [15] | [20]
inactive: all other assays above

O=C(O)c1cc(=O)c2ccccc2o1
not listed: [13] | [19]
inactive: all other assays above

CCCCNS(=O)(=O)c1ccc(C)cc1
active: [3] 4.9 µM
not listed: [13] | [20]
inactive: all other assays above

Cc1ccc(C)cc1
not listed: [20]
inactive: all other assays above

O[C@@H]([C@H](O)[C@H](O)CBr)[C@H](O)CBr
not listed: [13]
inactive: all other assays above

C=C(CC)C(=O)c1ccc(OCC(=O)O)c(Cl)c1Cl
60.7 µM (active) and inactive: [19] | [17]
not listed: [13]
inactive: all other assays above

O=C(O)[C@H](O)[C@@H](O)[C@H](O[C@@H]1O[C@H](CO)[C@H](O)[C@H](O)[C@H]1O)[C@H](O)CO
not listed: [13] | [19]
inactive: all other assays above
